Measurements published in PubChem BioAssay.
Where “and” joins values, the source holds several entries; their conditions need not be identical. Identical values can stand only once. Calls of active or inactive are those of the source. Unless noted, the rule behind the calls is not given here.

What was measured:
[1] = tested on: XIP peptide (Xip251-270) binding; assay: small-molecule binders of XIP peptide, primary screen, biochemical, small-molecule microarray, fluorescence 635/667 nm, 0.1 µg/mL protein (AID 1182); settings: fluorescent protein binding, 635 nm; higher = more signal, called active from +8 up or from −8 down unless noted
XIP peptide (Xip251-270) = assay: small-molecule binders of XIP peptide, primary screen, biochemical, small-molecule microarray, fluorescence 635/667 nm, 0.5 µg/mL protein (AID 1183); settings: small-molecule microarray binding, fluorescence 635 nm; higher = more signal
[2] = Plasmodium falciparum growth inhibition, primary screen, strain 3D7, DAPI fluorescence, 100 nL (AID 1184);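 note: parasites grown inside human red blood cells in medium with human serum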; settings: P. falciparum 3D7 growth, 3 d, higher = more signal
[3] = biological target: Homeobox protein Hox-A13 (Mus musculus) (UniProt Q62424); assay: inhibitors of HoxA13-DNA binding, primary screen, biochemical, fluorescence polarization, labeled oligonucleotide (AID 1185); settings: 15 min; higher = more signal, called active from +8 up or from −8 down unless noted
[4] = inhibitors of hydroxyurea-induced Chk1 phosphorylation, primary screen, imaging, HeLa, phospho-Chk1 antibody, percent positive cells (AID 1186); settings: hydroxyurea-induced phospho-Chk1 immunofluorescence imaging, higher = more signal
[5] = inhibitors of hydroxyurea-induced Chk1 phosphorylation, primary screen, imaging, HeLa, phospho-Chk1 nuclear intensity (AID 1187); settings: hydroxyurea-induced phospho-Chk1 immunofluorescence imaging, higher = more signal

Sequence of Homeobox protein Hox-A13 (Mus musculus) (Q62424 whole entry, looked up): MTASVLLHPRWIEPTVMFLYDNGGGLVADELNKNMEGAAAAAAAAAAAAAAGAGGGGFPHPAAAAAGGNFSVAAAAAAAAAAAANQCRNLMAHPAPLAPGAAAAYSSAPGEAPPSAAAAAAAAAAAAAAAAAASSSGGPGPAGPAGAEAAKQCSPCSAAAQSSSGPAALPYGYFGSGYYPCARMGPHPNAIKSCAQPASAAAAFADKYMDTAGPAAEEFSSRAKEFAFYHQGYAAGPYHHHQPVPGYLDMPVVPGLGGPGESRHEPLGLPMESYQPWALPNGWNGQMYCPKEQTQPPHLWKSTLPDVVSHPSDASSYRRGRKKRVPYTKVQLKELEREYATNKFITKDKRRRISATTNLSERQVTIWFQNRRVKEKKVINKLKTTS

C[C@@H]1OC=C2[C@@H](O)[C@H]3O[C@H]3C(=O)[C@]23[C@H]1[C@H]1C2=C([C@@H](O)[C@H]4O[C@H]4C2=O)[C@@H]3O[C@@H]1C
composite z-score [1]: -0.496 (inactive)
composite z-score (XIP peptide (Xip251-270)): -0.465
z-score [2]: 0.487
z-score [3]: -0.299 (inactive)

CN1CCc2nc(CO)c(CO)cc2C1
composite z-score [1]: -0.102 (inactive)
composite z-score (XIP peptide (Xip251-270)): -0.446
z-score [2]: -0.221
z-score [3]: -0.184 (inactive)

c1ccc(-c2cc3c(nc2-c2ccccc2)CCNC3)cc1
composite z-score [1]: 0.236 (inactive)
composite z-score (XIP peptide (Xip251-270)): 0.0762
z-score [2]: -0.295
z-score [3]: -0.372 (inactive)

CCc1cc2c(nc1CC)CCN(CCC(C)=NOC)C2
composite z-score [1]: 0.341 (inactive)
composite z-score (XIP peptide (Xip251-270)): -0.0832
z-score [2]: -1.21
z-score [3]: -3.29 (inactive)

C[C@H]1O[C@H]2C3=C(C(=O)[C@@H]4O[C@@H]4[C@@H]3O)[C@@H]1[C@@H]1[C@@H](C)OC=C3[C@@H](O)[C@H]4O[C@H]4C(=O)[C@]312
composite z-score [1]: -0.7 (inactive)
composite z-score (XIP peptide (Xip251-270)): 0.938
z-score [2]: -1.58
z-score [3]: -0.276 (inactive)

COC(=O)[C@@]1(Cc2ccccc2)[C@H]2c3cc(C(=O)N(C)C)n(C)c3C[C@H]2CN1C(=O)c1ccccc1
composite z-score [1]: 0.0028 (inactive)
composite z-score (XIP peptide (Xip251-270)): -0.0822
z-score [2]: -0.731
z-score [3]: -6.38 (inactive)
z-score [4]: -0.344 (inactive)
z-score [5]: -0.428 (inactive)

CCCC[C@@H]1C[C@H]1[C@@H](NP(=O)(c1ccccc1)c1ccccc1)c1ccc(Cl)cc1
composite z-score [1]: 0.156 (inactive)
composite z-score (XIP peptide (Xip251-270)): -0.337
z-score [2]: 0.0345
z-score [3]: -2.17 (inactive)
z-score [4]: 0.368 (inactive)
z-score [5]: 0.316 (inactive)

C[C@@H]1Cc2c(cnc3c2CN(C)CC3)CO1
composite z-score [1]: -0.422 (inactive)
composite z-score (XIP peptide (Xip251-270)): 0.188
z-score [2]: -0.0396
z-score [3]: -2.8 (inactive)

COC(=O)[C@H]1C(=O)c2ccccc2O[C@@](C(=O)OC)(c2ccccc2)[C@@H]1c1ccccc1
composite z-score [1]: 0.107 (inactive)
composite z-score (XIP peptide (Xip251-270)): 0.191
z-score [2]: -1.6
z-score [3]: -0.6 (inactive)

COC(=O)[C@H]1[C@@H](O)[C@@]2(O)c3c(OC)cc(OC)cc3O[C@@]2(c2ccc(OC)cc2)[C@@H]1c1ccccc1
composite z-score [1]: -0.119 (inactive)
composite z-score (XIP peptide (Xip251-270)): 0.914
z-score [2]: -1.26
z-score [3]: -0.0317 (inactive)

COC(=O)[C@H]1[C@H](c2ccccc2)C(=O)[C@]2(O)c3ccccc3O[C@@]12c1ccccc1
composite z-score [1]: -0.013 (inactive)
composite z-score (XIP peptide (Xip251-270)): 0.364
z-score [2]: 0.332
z-score [3]: -0.116 (inactive)

CN1CCC(c2ccc(CO)cc2)=CC1C1CC1 (stereo not given)
composite z-score [1]: -0.809 (inactive)
composite z-score (XIP peptide (Xip251-270)): 0.005
z-score [2]: -0.0622
z-score [3]: -1.39 (inactive)
z-score [4]: 0.738 (inactive)
z-score [5]: 0.657 (inactive)

C=C(CC1(CNP(=O)(c2ccccc2)c2ccccc2)CC1)c1ccccc1
composite z-score [1]: 1.26 (inactive)
composite z-score (XIP peptide (Xip251-270)): 0.651
z-score [2]: -0.176
z-score [3]: -2.28 (inactive)
z-score [4]: -0.462 (inactive)
z-score [5]: -0.427 (inactive)

O=P(c1ccccc1)(c1ccccc1)N1CC2(CC2)CC(O)(c2ccccc2)C1 (stereo not given)
composite z-score [1]: 0.115 (inactive)
composite z-score (XIP peptide (Xip251-270)): 0.725
z-score [2]: 0.45
z-score [3]: -2.7 (inactive)
z-score [4]: 0.37 (inactive)
z-score [5]: 0.613 (inactive)

CN1CCC(c2ccc(CO)cc2)=CC1c1cccs1 (stereo not given)
composite z-score [1]: 0.219 (inactive)
composite z-score (XIP peptide (Xip251-270)): 0.171
z-score [2]: -1.99
z-score [3]: -4.11 (inactive)
z-score [4]: 0.126 (inactive)
z-score [5]: -0.0255 (inactive)

CCCC=C(CCC)[C@@H](NP(=O)(c1ccccc1)c1ccccc1)c1ccccc1
composite z-score [1]: 0.147 (inactive)
composite z-score (XIP peptide (Xip251-270)): 0.158
z-score [2]: -0.81
z-score [3]: -1.64 (inactive)
z-score [4]: 0.17 (inactive)
z-score [5]: 0.404 (inactive)

CC1N(P(=O)(c2ccccc2)c2ccccc2)CC(O)(c2ccccc2)CC12CC2 (stereo not given)
composite z-score [1]: 0.51 (inactive) and -0.0366 (inactive)
composite z-score (XIP peptide (Xip251-270)): 0.547 and 0.382
z-score [2]: 0.2 and -0.527
z-score [3]: -3.23 (inactive) and -3.55 (inactive)
z-score [4]: 0.694 (inactive) and 0.475 (inactive)
z-score [5]: 0.608 (inactive) and 0.341 (inactive)

COC(=O)NCC=Cc1nc(CCC=CC(=O)O[C@H]2CC3CC(=O)O[C@@H](C=CCC(C)C)C[C@@H]4CC[C@H](C)[C@@H](C[C@@H](OC)C[C@H](C2)O3)O4)co1
composite z-score [1]: 0.0433 (inactive)
composite z-score (XIP peptide (Xip251-270)): -1
z-score [2]: -1.65
z-score [3]: -2.54 (inactive)

CCOC(=O)[C@H]1CC=C2C(=O)Oc3ccccc3[C@@H]21
composite z-score [1]: 0.23 (inactive)
composite z-score (XIP peptide (Xip251-270)): 0.637
z-score [2]: -0.654
z-score [3]: -2.72 (inactive)
z-score [4]: 0.466 (inactive)
z-score [5]: 0.0685 (inactive)

COC(=O)[C@@]1(Cc2ccc(F)cc2)[C@H]2c3cc(C(=O)N(C)C)[nH]c3C[C@H]2CN1C(=O)c1ccccc1
composite z-score [1]: 0.614 [setting not given] (inactive)
composite z-score (XIP peptide (Xip251-270)): 0.17
z-score [2]: 0.412
z-score [3]: -4.26 [setting not given] (inactive)
z-score [4]: 1.11 (inactive)
z-score [5]: 0.831 (inactive)
